From PubChem BioAssay
This excerpt belongs to a sample that is enriched for hits.
Ba CapD inh = Bacillus anthracis CapD inhibitors, primary screen, biochemical, fluorescence intensity | CapD gamma-glutamyltranspeptidase (Bacillus anthracis Ames Ancestor) | purified CapD enzyme, fluorescence intensity read-out; hits give low values | z-score (concentration not given with the values) | actives 0.23% (n = 140,000) | AID 492967, 2010; in the data active means z-score mostly below about -2.9, no sharp cut-off; inactive means mostly above about -1.9
Active calls of the source: *.

SMILES | Ba CapD inh
COc1ccccc1N(C(C)=O)S(=O)(=O)c1ccc(Cl)cc1 | -4.7*
Cc1cccc(OC(C)C(=O)N2CCCCC2)c1 (stereo unspecified) | 0.075
O=C(Cc1ccccc1)c1cc(O)c(O)cc1O | -7.55*
O=C(CSc1nnc(-c2ccco2)c(-c2ccco2)n1)Nc1ccc(C(=O)O)cc1 | -10.9*
NC(CO)C(=O)N/N=C/c1ccc(O)c(O)c1O (stereo unspecified) | -6.9*
CCC(Nc1ccccc1)C(=O)N/N=C/c1ccccc1O (stereo unspecified) | -0.1
O=C(CSc1nc2ccccc2s1)Nc1ccc(Cl)c(Cl)c1 | -0.325
COc1cc(C(=O)NN2S(=O)(=O)c3ccccc3S2(=O)=O)cc(OC)c1OC | -0.55
C=CCN1C(=O)NC(=O)/C(=C/c2ccco2)C1=O | -0.03
FC(F)=C(F)CCSc1nc2nccc(-c3ccc(F)cc3)n2n1 | 4.81
Cc1ccc(S(=O)(=O)c2nc(Nc3nccs3)sc2Cl)cc1 | -5.1*
O=C(O)CN1C(=O)COc2ccccc21 | 0.07
CN1C(=O)/C(=C/c2ccc(I)o2)C(=O)NC1=S | -9.73*
Cc1cc(C)n(-c2ccc(S(N)(=O)=O)cc2)n1 | 0.555
CCOC(=O)Cn1c(-c2cccs2)cc2ccccc21 | 114
COc1cc(/C=C2\SC(=S)N(NC(=O)c3ccc(Br)cc3)C2=O)cc(OC)c1OC | 0.76
N=C1S/C(=C/c2ccco2)C(=O)N1c1nccs1 | -4.33*
O=C1c2ccccc2CC(=O)c2sccc21 | -6.75*
Cc1cc(OC(=O)c2c(-c3c(Cl)cccc3Cl)noc2C)n(-c2ccc(NC(=O)c3c(-c4c(Cl)cccc4Cl)noc3C)cc2)n1 | -0.095
COc1ccc(COC(=O)C2=C(C)NC3=C(C(=O)CC(C)(C)C3)C2c2cc3c(cc2[N+](=O)[O-])OCO3)cc1 (stereo unspecified) | -0.2
O=C(c1ccccc1)c1cc(Cl)ccc1N=Cc1cccs1 | -0.58
CCOC(=O)C1=C(C)N=c2s/c(=C/c3cn(C)c4ccccc34)c(=O)n2C1c1ccc(OC)c(OC)c1 (stereo unspecified) | -0.065
O=C1N=C(N2CCN(C(c3ccccc3)c3ccccc3)CC2)S/C1=C\c1ccccc1 | -0.13
COc1ccc(C(=O)CSc2nnc(-c3ccco3)c(-c3ccco3)n2)cc1 | 0.2
CC(=NCCc1ccc(F)cc1)C1=C(O)c2ccccc2C1=O | -4.78*
SMILES | Ba CapD inh
CC(=O)Oc1ccccc1N(C(C)=O)S(=O)(=O)c1ccc(C)cc1 | -0.385
Cc1cccc(N2CCN(C(=O)c3ccc4c(=O)[nH]c5c(C(=O)NC(C)C)sc(=S)n5c4c3)CC2)c1C | -3.87*
CC(=O)n1c(=S)[nH]c2ccccc21 | -5.21*
O=C(CN1C(=O)COc2ccccc21)Nc1ccc(Cl)cc1 | 0.06
COC(CNC(=O)c1ccc(/C=C2/Sc3ccccc3N(Cc3cccc(C)c3)C2=O)cc1)OC | 0.07
COc1ccc(NC(=O)c2sc(=S)n3c2[nH]c(=O)c2ccccc23)cc1 | -2.34
N#C/C(=C\C=C\c1ccccc1)c1cccc(C(F)(F)F)c1 | -0.61
COc1ccc(OCC(=O)NCc2ccncc2)cc1 | 0.165
CCCCC1(C)OC(=O)C(=Cc2ccc(OCC)c(OC)c2)C(=O)O1 (stereo unspecified) | 0.495
CCOC(=O)Cn1c(=O)c(-c2ccccc2NCc2ccccc2)nc2cc3ccccc3cc21 | -0.135
CC(=O)N1C(=O)c2ccc([N+](=O)[O-])cc2C1=O | -0.65
COc1c(C(=O)O)csc1Br | 0.095
CCN1CCN(Cc2ccc(NC(=O)c3cc4ccc5cccnc5c4[nH]3)cc2)CC1 | -1.85
CC(Sc1ccc(Cl)cc1)C(=O)NN=C(c1ccccc1)c1ccccc1 (stereo unspecified) | -0.3
COc1cc(/C=c2\sc3n(c2=O)C(c2c(OC)ccc4ccccc24)C(C(C)=O)=C(C)N=3)cc(OC)c1OC (stereo unspecified) | 0.13
Cc1cc(/C=C2\C(=O)NC(=O)N(c3ccc(Br)cc3)C2=O)c(C)n1-c1cc(C(=O)O)cc(C(=O)O)c1 | -0.935
Cn1nc(OCC(O)CS(=O)(=O)c2ccc(Cl)cc2)cc1C(F)(F)F (stereo unspecified) | 0.36
CC1CCc2c(sc(NC(=O)c3cc4nc(-c5ccco5)cc(C(F)(F)F)n4n3)c2C(N)=O)C1 (stereo unspecified) | -0.275
CC1(C)CC(=O)C(C(=S)Nc2ccccc2)C(=O)C1 | -0.09
CCCC(=O)n1nc(CCC)c2c1CC(C)(C)CC2=O | 0.18
CC(=O)Oc1ccc(C(=O)Nc2cccc(-c3nc4ccc(NC(=O)c5ccc(OC(C)=O)cc5)cc4o3)c2)cc1 | 1.1
CN(C)c1ccc(/C=C(\C#N)C(=O)OC(C)(C)C)cc1 | -3.58
Nc1ccccc1C(=O)Cc1ccccc1 | 6.36
O=C(NCCc1ccccc1)C1CCCCC1C(=O)OCC(F)(F)F (stereo unspecified) | 0.205
Cc1c(C#N)sc2ccccc12 | -0.92
SMILES | Ba CapD inh
COCCCN1C(=O)/C(=C/c2c(N3CCN(C)CC3)nc3c(C)cccn3c2=O)SC1=S | -0.685
N=C1S/C(=C\c2ccc(-c3ccccc3F)o2)C(=O)N1c1nccs1 | -1.15
COc1cc(C2C(C(=O)OCC(C)C)=C(C)NC3=C2C(=O)CC(c2cccs2)C3)cc(OC)c1OC (stereo unspecified) | 25
NC(=S)N/N=C/c1ccco1 | -3.09
O=c1c(N2CCN(c3ccccc3)CC2)csc2ccccc12 | -2.45
O=C(NN1S(=O)(=O)c2ccccc2S1(=O)=O)c1ccco1 | -5.7*
Cc1ccc2oc(=O)c3cnn(CC(=O)N(CC(C)C)CC(C)C)c3c2c1 | -0.09
COc1cccc(NC(=O)Nc2cc(C(F)(F)F)ccc2N2CCCC2)c1 | 0.34
Cc1n[nH]c(C)c1CC(=O)NCCc1ccccc1 | -0.4
O=S(=O)(c1cccc(C(F)(F)F)c1)c1cnc(-c2ccccn2)nc1-c1ccccn1 | 0.11
O=C1NCCC/C1=N/Nc1ccccc1 | -3.88*
CCOC(=O)c1ccc(N2CCOCC2)c(N=Cc2cc(Br)cc(Br)c2O)c1 | 0.47
COC(=O)C1=CCCN(C)C1 | -0.545
O=C(ON1C(=O)CCC1=O)c1ccc(Br)o1 | -5.7*
CCC(Sc1nc2ccccc2s1)C(=O)O (stereo unspecified) | 0.87
O=C(Nc1ccccc1C(=O)NN1S(=O)(=O)c2ccccc2S1(=O)=O)c1ccccc1Cl | 0.09
COc1ccc(N(C(=O)c2ccccc2)S(=O)(=O)c2ccc(Cl)cc2)cc1 | 0.455
O=C1/C(=C/c2cccs2)Cc2ccccc21 | -1.29
C/C(=N/O)C1C(=O)c2ccccc2C1=O | -4.33*
Cc1nc2nc(NC(=O)C(C)N3C(=O)c4ccccc4C3=O)[nH]n2c(=O)c1C (stereo unspecified) | -0.135
COc1ccccc1N=c1scc(-c2ccc(S(=O)(=O)N3CCOCC3)cc2)n1C | 0.595
COc1ccc(S(=O)(=O)N(CC(=O)Nc2ccccc2)c2ccccc2)cc1 | -0.38
CC1(C)CC(=O)/C(=N/Nc2ccccc2)CO1 | -4.01*
COc1cc(/C=C2/SC(=S)N(NC(C)=O)C2=O)ccc1O | -4.8*
CCCCn1c(CNC(=O)c2cccs2)nnc1SC(C)C(=O)Nc1sc2c(c1C(=O)OCC)CCC2 (stereo unspecified) | -0.71
SMILES | Ba CapD inh
O=c1oc(-c2cccs2)nc2ccccc12 | -0.025
Cc1nc(NC(=O)Cn2c(=O)oc3cc(Cl)ccc32)sc1C | 0.58
COC(=O)C1=C(Nc2ccccc2NS(=O)(=O)c2ccccc2Cl)CSC1 | -0.21
CC(C)(C)C(=O)Nc1ncnc2sc3c(c12)CCCC3 | -0.315
COC(=O)c1ccccc1-n1cnc2ccccc2c1=O | 2.79
COC(=O)N1CCc2cc(OC)c(OC)cc2C1c1ccc(OC)c(OC)c1 (stereo unspecified) | -0.04
CCO/C=C1\SC(=S)N(c2ccc(Cl)cc2)C1=O | 0.45
CC(C(=O)O)N1C(=O)/C(=C\c2ccco2)SC1=S (stereo unspecified) | -4.89*
CCc1ccc(-n2c(=S)sc3c(=O)[nH]c(SCC(=O)Nc4nccs4)nc32)cc1 | 0.14
